Assay results taken from ChEMBL document CHEMBL4513216, “Probing the Open Global Health Chemical Diversity Library for Multistage-Active Starting Points for Next-Generation Antimalarials” (ACS Infect Dis, 2020).
Among all 69,000 compounds or so, about 8,600 (12%) showed an effect of 50% or more. The sample as a whole holds a higher share of strong results than the screen did.

Test system: Plasmodium berghei
Test: Screen against P. berghei liver stage (PbLuc), transformed with Luciferase, at 10uM
Type: functional, HepG2
Details: tested at 10 uM

SMILES | INHIBITION [%]
O=C(CS(=O)(=O)Cc1csc(-c2ccc(F)cc2)n1)NCC1CC1 | 0.991
Cc1ccc([C@]2(O)CC[C@H]3CN(Cc4ccccc4F)C[C@H]32)nc1 | -18.2
Cc1cc(C(=O)N2CCCN(c3nccs3)CC2)c(C)n1C(C)C | -26.3
c1ccc(-n2ccnc2)c(CNCC2CNc3ccnn3C2)c1 (stereo unspecified) | 55.1
O=C(CO)N1CCc2onc(Cn3cccn3)c2C1 | 51.2
CN1CCN(Cc2cnn(-c3ccc(F)cc3)c2)[C@H]2CS(=O)(=O)C[C@H]21 | 69.8
O=c1[nH]c2nc(NC3CC3)ncc2c(=O)n1-c1ccc(F)cc1 | 13.8
CC1N(c2cnn(C)c2)C(=O)COC12CCN(CC1CC1)CC2 (stereo unspecified) | -5.25
Cc1cc(C2CCCN2Cc2ccc(S(=O)(=O)N(C)C)o2)on1 (stereo unspecified) | 5.9
Cc1noc(Cl)c1CCC(=O)N1CCN(Cc2ccncc2)CC1 | 1.78
O=C(C1CCCC1)N1CCCC(c2nc(O)cc(-c3ccncc3)n2)C1 (stereo unspecified) | 18.3
c1ccc(-n2ccc(CNCC3CCCN3c3cccnn3)n2)cc1 (stereo unspecified) | 16.9
COCC1c2c(cnn2C)CCN1C(=O)c1cccn1C (stereo unspecified) | 46.6
CCN1C[C@H]2[C@@H](C1)N(S(=O)(=O)c1ccccc1F)CC[C@H]2OC | 32.2
Cc1cccc(-n2cc(CN3CCN(C)[C@@H]4CS(=O)(=O)C[C@@H]43)cn2)c1 | 4.41
Cc1n[nH]c(CN2CCN(CC3CC3)[C@@H]3CS(=O)(=O)C[C@@H]32)n1 | 55.9
Cc1cc(NC(=O)NCC2(O)CCCC2)ccn1 | 32.3
NC(=O)CCSc1ccccc1NCc1ccc(Cl)s1 | 75.7
Cc1cc(C)n(CC(=O)NCc2ccccn2)n1 | 3.58
CCn1ccc(NC(=O)CCn2nc(C)c3ccccc32)n1 | -21.3
c1ccc2nc(N3CCOC(Cn4cncn4)C3)cnc2c1 (stereo unspecified) | -44.3
CCOc1cc(CNC(=O)NCc2nc(C)c(C)s2)ccn1 | 30.1

SMILES | INHIBITION [%]
Cn1cc(CCN2CCOC(CNc3cccnn3)C2)cn1 (stereo unspecified) | -33.7
COc1ccccc1CC(=O)NS(=O)(=O)c1ccc(NC(C)=O)cc1 | -14
Cn1ccnc1CN1CCC2(COCCN(S(=O)(=O)C3CC3)C2)C1 (stereo unspecified) | 64.3
COc1cc(C)c(C2CC(=O)Nc3cc(NS(C)(=O)=O)ccc32)cc1C (stereo unspecified) | -5.22
Cn1cc(-c2cnc(-c3ccnn3C)nc2)cc1C(=O)N1CCCC1 | -4.26
CC1=Nc2c(c(=O)[nH]n2C2CCCCC2)C(c2ccc(C(=O)O)cc2)S1 (stereo unspecified) | 36.55
CC(C)(C)C(=O)N1CCC(c2cnc(-c3cn[nH]c3)cn2)CC1 | 3.62
CN1CCN(C2CCN(Cc3cn4ccccc4n3)CC2)C1=O | -22.3
CC[C@@H]1N(Cc2cc(OC)cc(OC)c2)CCC[C@]12CCC(=O)N2C | -54.1
CN(Cc1nc(Cc2cccc(C(F)(F)F)c2)no1)CC1CCCCO1 (stereo unspecified) | 42.1
CCN(CC)C(=O)[C@@H]1C[C@@H](NC(=O)c2ccn(C(C)(C)C)c2)CN1C | 51.3
Cc1ccc(N2C[C@@H]3CCCO[C@@H]3[C@H](N3CCCC3)C2)nn1 | 20.1
CN(C(=O)CN1CCOC(Cn2cccn2)C1)c1nccs1 (stereo unspecified) | 52.1
Cc1cc(C2CCCN2C(=O)NCc2cccnc2OC(C)C)on1 (stereo unspecified) | 29
Cc1nnc(NC(=O)CN2CCOC(Cn3cccn3)C2)s1 (stereo unspecified) | 17.4
O=C(NC1CC1)N1CC[C@H](OCC2CC2)[C@@H]1Cc1cccnc1 | 29
O=C(CCOCC(F)(F)F)N1CCCC1c1noc(C2CC2)n1 (stereo unspecified) | -21.5
O=C(C[S+]([O-])Cc1cccc(Cl)c1)NC1CCCC1 (stereo unspecified) | 15.2
CC(=O)NCc1noc2c1CN(CCN1CCCC1)CC2 | 39.3
O=S(=O)(C1CC1)N1C[C@@H]2CN(Cc3cccs3)CCO[C@@H]2C1 | 34.3
COc1ccccc1C(=O)N1C[C@@H]2CCCCN(CC(N)=O)[C@@H]2C1 | 9.05
CS(=O)(=O)NCC1CCCN(C(=O)CCCc2ccccc2)C1 (stereo unspecified) | -0.18

SMILES | INHIBITION [%]
Cc1cc(C)c2nc(CN3CCC(CN)CC3)cc(O)c2c1 | 34.9
O=C(c1ccccn1)N1CCC2(CC1)COC(COc1cccnc1)C2 (stereo unspecified) | 5.67
COCCNC(=O)c1nnc2ccc(N3CCOCC3)cc2n1 | 54
CN(C)C(=O)CN1CCC2(CC1)C[C@@H](O)[C@H](c1ccccc1)NC2=O | 22
Cc1nc(NC(=O)CNC(=O)c2c(F)cccc2Cl)n[nH]1 | -8.69
CNc1ccc(CC2CCCN(C(=O)c3c(C)noc3C)C2)nn1 (stereo unspecified) | 21.9
CN(Cc1cccnc1)[C@@H]1CN(C(=O)c2ccno2)[C@@H]2CCCO[C@H]12 | 50.3
Cn1nc2c(c1NC(=O)c1ccc(C3CCCN3C3CCC3)s1)CCC2 (stereo unspecified) | 15.4
COc1ccc(CCC(=O)N2CCNCC2C(=O)N2CCOCC2)cc1 (stereo unspecified) | 30.3
O=C(NCCc1nccs1)c1n[nH]c2c1CCC2 | -147
O=C(C[C@@H]1COC[C@H]2CN(CC3CC3)C[C@@H]12)N1CCCCO1 | 16.9
CC(C)N1CCC(c2n[nH]cc2S(C)(=O)=O)CC1 | -8.58
Cc1cccc(CN2Cc3[nH]nc(COCC4CC4)c3C2)n1 | 48.2
Cc1cccc(C(=O)N2CCSCC2)c1NC(=O)c1cccnc1 | 45
COCCCNS(=O)(=O)c1cccc(CSC)c1 | -15.7
O=C(c1ccc[nH]1)N1CCn2cc(CN3CCCC3)nc2C1 | 18.8
CNC(=O)C1Cn2ccnc2C2(CCN(C(=O)CC3CCCC3)CC2)O1 (stereo unspecified) | -10.3
CC(C)c1cc(N2CCN(c3ccc(O)cc3)CC2)n2nccc2n1 | 26.8
CC(=O)N1CCc2ccccc2C1CC(=O)NCc1nnc(C)o1 (stereo unspecified) | 61.2
CC(=O)N1CCc2nc(-c3ccccc3)nc(NC(C)C)c2CC1 | 59.3
Fc1cccc(OC2CCN(CCn3cc4ccccc4n3)CC2)c1 | 75.2
Cn1nccc1C(=O)N1CCOC(Cc2ccc(Cl)cc2)C1 (stereo unspecified) | 0.301

SMILES | INHIBITION [%]
O=C(Cc1nc(-c2ccncc2)n[nH]1)NCCCN1CCOCC1 | 66.3
CCc1c(C)nc2n(c1=O)CC(C(=O)Nc1ccccc1C)CS2 (stereo unspecified) | 42.4
CCOCC(O)CN1CCN(C(=O)c2ccccc2F)CC1 (stereo unspecified) | -35.7
Fc1ccc2[nH]c(C3CCCN3CCc3ccccn3)nc2c1 (stereo unspecified) | 21.8
Cc1ccc(CN(CC(=O)NC2CCOCC2)c2ccc(F)cc2)o1 | 67.8
CCc1ccccc1OCC(=O)N1CCOCC1c1ncon1 (stereo unspecified) | 60.5
Cc1cnn(CC2CN(CC(=O)N(C)Cc3ccsc3)CCO2)c1 (stereo unspecified) | -89
COc1ccc(C)cc1CN1CCN(Cc2nccn2C)C(C)C1 (stereo unspecified) | -78.3
CN1CCO[C@@H]2CN(S(=O)(=O)c3ccccc3F)CC[C@@H]2C1 | 21.7
O=C1NCCCCC1SCc1coc(-c2ccc(F)cc2)n1 (stereo unspecified) | 82.7
Fc1ccc(C2(CNCC(F)F)CCOC2)cc1 (stereo unspecified) | 22.5
OC1CCN(CCCn2ccnc2-c2c[nH]cn2)CC1 | -0.273
O=C(NCc1cc[nH]n1)N1CCC(Oc2ccccc2Cl)CC1 | 50.2
Cc1cccc(C(C(=O)NC(C)(C)CN2CCCC2)N(C)C)c1 (stereo unspecified) | -13.2
Cc1nc(N2CCOCC2)nc2c1CN(C(=O)C(C)C)CC2 | 5.04
Cc1cc(C)c(CNC(=O)NCCNc2ncccn2)c(=O)[nH]1 | 25.7
Cc1csc(CCCNc2ccc(S(N)(=O)=O)cc2C#N)n1 | 66.5
Cc1cc(NC(=O)CCN2CCCCC2Cn2cncn2)no1 (stereo unspecified) | 16.9
N#Cc1cccnc1N1CCC(C2CCCCCN2C(=O)C2CC2)CC1 (stereo unspecified) | -1.3
CC(C)c1noc(CS(=O)(=O)CC(=O)NCc2ccccc2)n1 | 10.6
Cn1c(C(=O)N2CC[C@@]3(O)CCCC[C@H]3C2)cc2ccccc21 | -9.51
CN1CCCC1CNC(=O)CCCOc1ccc(Br)cc1 (stereo unspecified) | -62.6

SMILES | INHIBITION [%]
Cc1ccc(=O)n(CC2(O)CCN(Cc3cnc(N(C)C)nc3)CC2)n1 | 14.7
COc1cccc(C2CCCN2C(=O)CC2=CSC3=NCCCN23)c1 (stereo unspecified) | -11.6
CCC(=O)N1CC[C@H]2[C@H](C[C@@H](CN3CCCC3)N2c2nccs2)C1 | -0.284
O=C(Cc1ccc(F)cc1)NCCNS(=O)(=O)C1CCCC1 | 54.9
Cc1ccccc1NC(=O)N1CC[C@@H]2CN(CC(C)C)S(=O)(=O)[C@@H]2CC1 | -13.4
O=C(O)c1c(-c2cccnc2)ncc2c1CCN(Cc1ccccn1)C2 | -33.9
Cc1nc(C)n(CC2CN(Cc3cccc4ccccc34)CCO2)n1 (stereo unspecified) | 37.4
COCCCNC1CCCN(c2ccc(C)nn2)C1 (stereo unspecified) | -28.7
Cc1ccc(CNC(=O)Cn2c(=O)c3cccnc3n2C)cc1F | 47.2
CS(=O)(=O)N1CCc2ccc(C(=O)N3CCn4ncnc4C3)cc21 | -4.68
CC(C)n1ccnc1CN1CCCN(C(=O)c2ncccc2O)CC1 | 32.45
CC(C)N1CCc2[nH]nc(C(=O)N3CCN(C)CC3)c2C1 | 1.34
NC(=O)C1CCN(C(=O)NCc2cccnc2OC2CCCC2)C1 (stereo unspecified) | 11.2
CCCc1cc(CN(C)C2CSCCSC2)n[nH]1 | 51.1
Cc1nn(C)c2c(=O)n(Cc3ccccc3)nnc12 | 28.89
CC(C)(C)C(=O)N1CC[C@@H]2[C@H](CC1)N(S(C)(=O)=O)CCS2(=O)=O | 37.1
Cc1nn(C)cc1-c1cncn1CCN(C)C1CCCC1 | -25.3
Cc1cccc(N(CC(=O)c2ccccc2)C2=NCCCCC2)c1 | 51.6
